Experimental data published in PubChem BioAssay (NCATS).
Records with an inconclusive call do not appear. Active and inactive are the calls of the source. Calls follow the shape of the dose curve; as a rule, active = well fitted curve in the direction sought with a large enough effect; inconclusive = small, poorly fitted or top-dose-only effect, or another doubt; inactive = no such curve, though single readings can be large; an effect the other way counts as inactive or inconclusive.

Assays:
[1] = P-glycoprotein substrates identified in KB-3-1 adenocarcinoma cell line, qHTS therapeutic library screen (AID 1346986); also: nearly all actives have a fitted effect of over 60% in size
Outline: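 Cells seeded 500/well in DMEM/10% FCS; compounds pinned in dose-response; 72 h incubation; CellTiter-Glo added, 5 min, luminescence. KB-8-5-11 run ±tariquidar to test reversal of P-gp resistance.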

[2] = P-glycoprotein substrates identified in KB-8-5-11 adenocarcinoma cell line, qHTS therapeutic library screen (AID 1346987); also: nearly all actives have a fitted effect of over 65% in size; as to activity change, negative = cytotoxicity: series mostly up to about 44 µM; % is scaled to controls: 0 for no effect and ±100 for the full control effect
Outline: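 Steps: plate 500 KB-8-5-11 cells/well in DMEM + 10% FCS (colchicine removed); pin compounds in dose-response; incubate 72 h, 37 degree C, 5% CO2; add CellTiter-Glo, 5 min; read luminescence.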

[3] = system: Zika virus NS2B-NS3 protease (unlinked complex); experiment: Primary screen GU Rhodamine qHTS for Zika virus inhibitors: Unlinked NS2B-NS3 protease assay (AID 1347159); also: % is scaled to controls: 0 for no effect and ±100 for the full control effect; nearly all actives have a fitted effect of over 60% in size
Outline: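 A qHTS format was used, with compound concentrations ranging up to 114 microM. Each compound was preincubated with 25 nM NS2B-NS3 protease, and the substrate was then added at 1.5 microM. Curves were fitted with a 4-parameter Hill model.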

[4] = system: Zika virus NS2B-NS3 protease (linked construct); experiment: Primary screen NINDS Rhodamine qHTS for Zika virus inhibitors (AID 1347160); also: nearly all actives have a fitted effect of over 55% in size
Outline: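 Kinetic fluorescence (Ex 480 nm, Em 540 nm) over 15 min with 1.5 microM Rhodamine110 peptide and 25 nM linked protease.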

COC(=O)C1=COC(OC2OC(CO)C(O)C(O)C2O)C2C(C)CC(=O)C12O (stereo not drawn)
inactive: Potency [1] | Potency [2] | Potency [3] | Potency [4]

Cc1cccc(-c2nn3c(c2-c2ccnc4ccc(C(N)=O)cc24)CCC3)n1
inactive: Potency [1] | Potency [2] | Potency [3] | Potency [4]

CCC(C)C(=O)O[C@H]1C[C@](C)(O)[C@]23OC(C)(C)[C@H](C[C@H](OC(=O)c4ccccc4)[C@]2(COC(C)=O)[C@H]1OC(=O)C(C)CC)[C@H]3OC(C)=O (stereo partly drawn)
inactive: Potency [1] | Potency [2] | Potency [3] | Potency [4]

CC1(C(=O)O)CC[C@]2(C(=O)OC3OC(CO)C(O)C(O)C3O)CC[C@]3(C)C(=CCC4[C@@]5(C)CC[C@H](OC6OCC(O)C(O)C6OC6OC(CO)C(O)C(O)C6O)C(C)(C)C5CC[C@]43C)C2C1 (stereo partly drawn)
inactive: outcome [1] inactive [at 9.29 µM] | outcome [2] inactive [at 9.29 µM] | Potency [3] | Potency [4]

COC(=O)c1ccc(OC)cc1O[C@@H]1O[C@H](CO[C@@H]2OC[C@@H](O)[C@H](O)[C@H]2O)[C@@H](O)[C@H](O)[C@H]1O
inactive: Potency [1] | Potency [2] | Potency [3] | Potency [4]

C=C1CC2C3(C)C(O)CC(=O)C(C)(C)C3C(O)C(OC(C)=O)C2(C)C2C(=O)OC(C)(C(=O)OC)C(=O)C12C (stereo not drawn)
inactive: Potency [1] | Potency [2] | Potency [3] | Potency [4]

CCN1CCN(C(=O)N[C@@H](C(=O)N[C@@H]2C(=O)N3[C@@H]2SC(C)(C)[C@@H]3C(=O)O)c2ccccc2)C(=O)C1=O
inactive: Potency [1] | Potency [2] | Potency [3] | Potency [4]

CC(=O)O[C@H]1C[C@@H](O)C(C)(C)C2C[C@@H](OC(C)=O)[C@]3(C)C(CC[C@@]4(C)[C@H](c5ccoc5)OC(=O)[C@H]5O[C@]543)[C@]21C (stereo partly drawn)
inactive: Potency [1] | Potency [2] | Potency [3] | Potency [4]

N#CN1CCC[C@@H](n2nc(-c3ccc(Oc4ccc(F)cc4F)cc3)c(C(N)=O)c2N)C1
inactive: Potency [1] | Potency [2] | Potency [3] | Potency [4]

O=C(O)/C=C/c1ccc(O[C@@H]2O[C@H](CO)[C@@H](O)[C@H](O)[C@H]2O)cc1
inactive: Potency [1] | Potency [2] | Potency [3] | Potency [4]

N#Cc1cccc(-c2nc(-c3cccnc3)no2)c1
inactive: Potency [1] | Potency [2] | Potency [3] | Potency [4]

O=C(c1ccc(Cl)c([N+](=O)[O-])c1)N1CCN(c2ccccc2F)CC1
inactive: Potency [1] | Potency [2] | Potency [3] | Potency [4]

O=C(C[C@@H]1C(C(=O)O)=CO[C@@H](O[C@@H]2O[C@H](CO)[C@@H](O)[C@H](O)[C@H]2O)/C1=C\CO)OCCc1ccc(O)cc1
inactive: Potency [1] | Potency [2] | Potency [3] | Potency [4]

C/C=C(\C)C(=O)OCC1OC(OC2OC(CO)C(O)C(O)C2O)C(O)C(O)C1O (stereo not drawn)
inactive: Potency [1] | Potency [2] | Potency [3] | Potency [4]

O=C(Nc1ccn(Cc2c(F)cccc2C(F)(F)F)n1)c1c(F)cccc1F
inactive: outcome [1] inactive [at 9.29 µM] | activity change, negative = cytotoxicity [2] 7.74% [at 9.29 µM] | Potency [3] | Potency [4]

OC[C@H]1O[C@@H](OCc2ccccc2)[C@H](O[C@@H]2OC[C@@H](O)[C@H](O)[C@H]2O)[C@@H](O)[C@@H]1O
inactive: Potency [1] | Potency [2] | Potency [3] | Potency [4]

CN(C)c1ccc(C2O[C@@H](c3ccccc3)C[C@H](c3ccccc3)O2)cc1 (stereo partly drawn)
inactive: Potency [1] | Potency [2] | Potency [3] | Potency [4]

Cc1cc(C(=O)N2Cc3cnn(C)c3Nc3ccccc32)ccc1CNC(=O)N1CCN(Cc2cc(O)cc(O)c2)CC1
inactive: Potency [1] | Potency [2] | Potency [3] | Potency [4]

C=C(C)[C@@H]1CC[C@]2(C(=O)O)CC[C@]3(C)C(CCC4[C@]5(C)C(CC[C@]43C)C(C)(C)[C@@H](O)[C@@H]5C(=O)O)C12 (stereo partly drawn)
inactive: Potency [1] | Potency [2] | Potency [3] | Potency [4]

COC(=O)C1=CO[C@@H](O[C@@H]2O[C@H](CO)[C@@H](O)[C@H](O)[C@H]2O)[C@@H]2[C@@H](C)[C@@H](OC(=O)/C=C/c3ccccc3)[C@@H](O)[C@H]12
inactive: Potency [1] | Potency [2] | Potency [3] | Potency [4]

COc1cc(C(=O)OC[C@H]2O[C@@H](OC(C)(C)C(=O)O)[C@H](O)[C@@H](O)[C@@H]2O)cc(OC)c1O
inactive: Potency [1] | Potency [2] | Potency [3] | Potency [4]

COc1ccc2c(c1)N1C(=O)C[C@@]34C=CC[N@+]5([O-])CC[C@H]2[C@H](CC3)[C@@]145
inactive: Potency [1] | Potency [2] | Potency [3] | Potency [4]

CN(C)CC(c1ccc(O)cc1)C1(O)CCCCC1 (stereo not drawn)
inactive: Potency [1] | Potency [2] | Potency [3] | Potency [4]

CCCCCOC(=O)Nc1nc(=O)n(C2O[C@H](C)[C@@H](O)[C@H]2O)cc1F (stereo partly drawn)
inactive: Potency [1] | Potency [2] | Potency [3] | Potency [4]

C[C@@H]1O[C@@H](O[C@H]2[C@H](Oc3cc(O)c(C(=O)CCc4ccc(O)cc4)c(O)c3)O[C@H](CO)[C@@H](O)[C@@H]2O)[C@H](O)[C@H](O)[C@H]1O
inactive: Potency [1] | Potency [2] | Potency [3] | Potency [4]

O=C(O)c1ccc(NC(=O)[C@H](CC2CCCC2)n2cnc(C(F)(F)F)c2)nc1
inactive: Potency [1] | Potency [2] | Potency [3] | Potency [4]

OC[C@@]1(O)CO[C@@H](OC[C@H]2O[C@@H](OCc3ccccc3)[C@H](O)[C@@H](O)[C@@H]2O)[C@@H]1O
inactive: Potency [1] | Potency [2] | Potency [3] | Potency [4]
